Measurements from PubChem BioAssay AID624330 (Southern Research Specialized Biocontainment Screening …, 2012).
Out of some 340,000 compounds screened, about 2,100 (0.62%) were called active.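 Rule for the calls: active = first-screen hits whose inhibition reached a set limit at any dose in the follow-up dose series; inconclusive = inhibition above the set first-screen limit but never retested; inactive = the rest.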 A selection follows. Measured potencies and affinities stand elsewhere.

molecular target: Rac GTPase-activating protein 1 (Homo sapiens) (UniProt Q9H0H5); assay: MgcRacGAP GTPase-activating activity inhibitors, confirmation, biochemical, ADP Hunter fluorescence, primary and confirmatory (AID 624330); conditions: MgcRacGAP-stimulated Rac1 GTP hydrolysis, at 30 µM, stronger effect = higher value, GST-tagged Rac1 F28L mutant substrate;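 note: fluorescence reports GDP produced by GAP-driven GTP hydrolysis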
Sequence (Q9H0H5 whole entry, looked up): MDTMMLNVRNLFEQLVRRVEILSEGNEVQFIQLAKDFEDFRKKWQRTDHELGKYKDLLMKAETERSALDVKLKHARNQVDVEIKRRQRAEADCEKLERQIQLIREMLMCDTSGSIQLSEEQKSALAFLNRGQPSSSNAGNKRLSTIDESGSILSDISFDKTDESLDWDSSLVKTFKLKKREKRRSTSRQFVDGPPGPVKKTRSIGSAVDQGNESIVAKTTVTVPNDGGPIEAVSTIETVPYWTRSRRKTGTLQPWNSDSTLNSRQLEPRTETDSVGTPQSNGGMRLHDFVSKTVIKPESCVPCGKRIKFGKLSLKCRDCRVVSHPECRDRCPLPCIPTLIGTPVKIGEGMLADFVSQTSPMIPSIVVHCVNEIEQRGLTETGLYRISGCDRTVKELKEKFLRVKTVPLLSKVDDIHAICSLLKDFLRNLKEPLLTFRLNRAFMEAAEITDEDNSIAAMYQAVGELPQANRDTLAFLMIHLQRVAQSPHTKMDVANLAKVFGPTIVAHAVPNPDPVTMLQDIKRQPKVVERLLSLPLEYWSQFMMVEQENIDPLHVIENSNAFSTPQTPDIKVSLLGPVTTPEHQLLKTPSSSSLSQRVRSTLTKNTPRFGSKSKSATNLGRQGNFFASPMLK

inhibition, inactive:
Cc1ccc(C(C(=O)NC2CCCCC2)N(Cc2ccco2)C(=O)Cc2c[nH]c3ccccc23)o1 (centres undefined) 9.31%
COc1cc(OC)cc(C(=O)NCCCN2CCOCC2)c1 5.65%
CCc1c(C)nc(SCC(=O)N2CCCCC2)[nH]c1=O 0.74%
O=C1c2ccccc2C(=O)N1CCCCSc1nnc(-c2ccc(OC(F)F)cc2)o1 -1.82%
CC(CNC(=O)Cn1ccc(N)nc1=O)c1ccccc1 (centres undefined) -5.59%
COc1cc(/C=C2/C(=N)N3C(=NC2=O)SN=C3S(C)(=O)=O)ccc1OS(=O)(=O)c1ccc(C)cc1 11.8%
COc1cc(/C=C2\C(=N)N3N=C(S(C)(=O)=O)SC3=NC2=O)ccc1OS(=O)(=O)c1ccc(C)cc1 23.8%
Cc1ccc(/C=C2/C(=N)N3N=C(CC(=O)N4CCCC4)SC3=NC2=O)cc1 1.49%
Cc1ccc(/C=C2\C(=N)N3N=C(CC(=O)N4CCCCC4)SC3=NC2=O)cc1 7.03%
CCN(CC)c1ccc(/C=C2\C(=N)N3N=C(CC(=O)N4CCOCC4)SC3=NC2=O)cc1 5.98%
COc1ccc(/C=C2\C(=N)N3N=C(CC(=O)N4CCOCC4)SC3=NC2=O)cc1 5.52%
CSc1ccc(/C=C2\C(=N)N3N=C(CC(=O)N4CCOCC4)SC3=NC2=O)cc1 -13.1%
COc1cc(/C=C2/C(=N)N3N=C(CC(=O)N4CCOCC4)SC3=NC2=O)ccc1OCc1ccccc1 11.5%
CCCc1nc(NC(=O)c2ccccc2)nc(NC(=O)c2ccccc2)n1 3.82%
Cc1nc(-c2ccccc2)cc(-c2ccccc2)n1 12.4%
CN1CCN(/N=C/c2ccc(Cl)c(Cl)c2)CC1 -7.71%
Cc1ccc(-c2nc3sc4c(c3c(=O)n2N)CC(C)(C)OC4)cc1 3.06%
CCO[C@H]1OC(C(=O)NC2CC2)=C[C@@H](c2ccc3c(c2)OCO3)[C@@H]1CCCO 6.42%
CCCCc1ccc(/C=C2\C(=O)ON=C2c2ccccc2)s1 2.22%
CSc1nc2sc3c(c2c(=O)n1C)CCC3 15.1%
O=C(O)c1ccccc1C(=O)Nc1ccc(Nc2ccc([N+](=O)[O-])cc2[N+](=O)[O-])cc1 15.6%
COc1ccccc1N1C(=O)C2C3CC(c4ccccc4)C(C3)C2C1=O (centres undefined) 7.95%
O=C(O)CCNS(=O)(=O)c1ccc2c(c1)OCCCO2 9.26%
Cc1ccc(Cl)c(NC(=O)CN2C(=O)C(C)N(c3ccc(F)cc3)C2=O)c1Cl (centres undefined) 15.2%
